The values that follow come from PubChem BioAssay (NCATS).

The nature of experiment [1]: Confirmation and Secondary Assay for Modulators of Hemoglobin Beta Chain Splicing at IVS2 654 locus (AID 910).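 Further: HeLa cells stably carrying EGFP split by mutant beta-globin IVS2-654 intron.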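 Further: potency means the concentration at half of the fitted maximal effect; potency of activators that raise GFP signal by restoring correct splicing.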 The note with it: HeLa EGFP-654 splicing reporter, GFP fluorescence, 48 h; series mostly up to 46.1 µM. The method in brief: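 HeLa cells stably expressing EGFP interrupted by β-globin IVS2-654 intron, seeded overnight in Opti-MEM/2% FCS, then treated 2 days at 37 °C. Restored splicing read as total peak GFP intensity per well by laser scanning cytometry (488 nm excitation, 500–520 nm emission); 500 nM antisense PNA as control.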

Experiment [2] deals with ATP-dependent 6-phosphofructokinase (Trypanosoma brucei brucei) (UniProt O15648). The experiment in a line: qHTS Assay to Find Inhibitors of T. brucei phosphofructokinase: hit validation (AID 492961).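 Further: luminescence reports ADP formed as PFK phosphorylates fructose-6-phosphate with ATP.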 As to conditions: T. brucei PFK, ADP-Glo luminescence; series mostly up to 24.3 µM. The procedure, abridged: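 Compounds titrated; %activity normalized to 0x and 1x enzyme controls, curve-fitted. Readout: ADP-Glo luminescence after 45 min room-temperature reaction of 1.25 nM PFK, 0.1 mM ATP, 0.5 mM F6P, pH 8.0.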
Chain of ATP-dependent 6-phosphofructokinase (Trypanosoma brucei brucei) (O15648 whole entry, looked up): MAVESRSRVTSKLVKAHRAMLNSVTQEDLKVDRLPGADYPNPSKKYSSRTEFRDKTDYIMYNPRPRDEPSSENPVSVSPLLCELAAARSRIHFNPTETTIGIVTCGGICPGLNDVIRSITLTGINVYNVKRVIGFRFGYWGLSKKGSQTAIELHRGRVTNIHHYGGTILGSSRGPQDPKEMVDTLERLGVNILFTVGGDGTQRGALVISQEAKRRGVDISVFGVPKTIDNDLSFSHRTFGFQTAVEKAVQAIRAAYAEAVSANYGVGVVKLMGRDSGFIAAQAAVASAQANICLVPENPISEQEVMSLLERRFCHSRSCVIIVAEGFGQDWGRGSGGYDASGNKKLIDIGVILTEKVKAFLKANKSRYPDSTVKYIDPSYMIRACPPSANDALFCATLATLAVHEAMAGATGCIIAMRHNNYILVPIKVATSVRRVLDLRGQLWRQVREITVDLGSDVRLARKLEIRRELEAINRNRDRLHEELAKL
(qHTS replaces the single test concentration by a dilution series.)

The nature of experiment [3]: S16 Schwann cell PMP22 intronic element beta-lactamase assay (AID 624044; calls by dose curve; further: nearly all actives have a fitted effect of over 15% in size). As to conditions: S16 rat Schwann cells, PMP22 element beta-lactamase FRET, 24 h; series mostly up to 17.1 µM. The procedure, abridged: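 Beta-lactamase reporter under a PMP22 intronic regulatory element in stable S16 rat Schwann cells; 24 h compound exposure. 460 nm blue signal normalized between DMSO (0%) and potassium clavulanate, with 535 nm FRET tracking viability; curves classed by r2 and response.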

Another experiment has as its system ATS189. The experiment in a line: qHTS profiling for inhibitors of Plasmodium falciparum proliferation (AID 504749). Further: nearly all actives have a fitted effect of over 60% in size. Further: potency means the concentration at half of the fitted maximal effect. The note with it: P. falciparum in erythrocytes, SYBR Green DNA, 72 h; series mostly up to 12.8 µM. The method in brief: (§1)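 Each compound contacts P. falciparum-infected red blood cells for 72 h at 37 C; lysis buffer (Tris, EDTA, saponin, Triton X, SYBR Green I) is added and fluorescence measured next morning; values normalized to controls.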

The test system of the next experiment is ATS95. The description is as above. The note with it: P. falciparum in erythrocytes, SYBR Green DNA, 72 h; series mostly up to 12.8 µM. The method in brief:
as §1

The subject of a further experiment is CP203. Described as above. The note with it: P. falciparum in erythrocytes, SYBR Green DNA, 72 h; series mostly up to 12.8 µM. The procedure, abridged:
as §1

The next experiment deals with CP247. The description is as above. The note with it: P. falciparum in erythrocytes, SYBR Green DNA, 72 h; series mostly up to 12.8 µM. The procedure, abridged:
as §1

Another experiment concerns CP250. Described as above. The note with it: P. falciparum in erythrocytes, SYBR Green DNA, 72 h; series mostly up to 12.8 µM. The method in brief: as §1
A further experiment relates to CP260. Described as above. The note with it: P. falciparum in erythrocytes, SYBR Green DNA, 72 h; series mostly up to 12.8 µM. The method in brief: as §1
The next experiment relates to CP266. The description is as above. The note with it: P. falciparum in erythrocytes, SYBR Green DNA, 72 h; series mostly up to 12.8 µM. The method in brief: as §1
A further experiment concerns CP297. Described as above. As to conditions: P. falciparum in erythrocytes, SYBR Green DNA, 72 h; series mostly up to 12.8 µM. The method in brief:
as §1

Another experiment has as its system CP335. Described as above. As to conditions: P. falciparum in erythrocytes, SYBR Green DNA, 72 h; series mostly up to 12.8 µM. The method in brief:
as §1

Another experiment relates to DIV17. The description is as above. The note with it: P. falciparum in erythrocytes, SYBR Green DNA, 72 h; series mostly up to 12.8 µM. The method in brief:
as §1

Another experiment deals with Dd2. Described as above. As to conditions: P. falciparum in erythrocytes, SYBR Green DNA, 72 h; series mostly up to 12.8 µM. The method in brief: as §1
A further experiment has as its system HB3. The experiment is described as above. As to conditions: P. falciparum in erythrocytes, SYBR Green DNA, 72 h; series mostly up to 12.8 µM. The procedure, abridged:
as §1

The subject of a further experiment is ICS. The description is as above. The note with it: P. falciparum in erythrocytes, SYBR Green DNA, 72 h; series mostly up to 12.8 µM. The procedure, abridged:
as §1

For a further experiment, the system named is P93_24. The description is as above. As to conditions: P. falciparum in erythrocytes, SYBR Green DNA, 72 h; series mostly up to 12.8 µM. The procedure, abridged: as §1
A further experiment has as its system P94_40. Described as above. The note with it: P. falciparum in erythrocytes, SYBR Green DNA, 72 h; series mostly up to 12.8 µM. The method in brief:
as §1

The subject of another experiment is TAB113. The description is as above. The note with it: P. falciparum in erythrocytes, SYBR Green DNA, 72 h; series mostly up to 12.8 µM. The procedure, abridged: as §1
The next experiment concerns TAB165. The experiment is described as above. The note with it: P. falciparum in erythrocytes, SYBR Green DNA, 72 h; series mostly up to 12.8 µM. The procedure, abridged:
as §1

Records with an inconclusive call do not appear. Active and inactive are the calls of the source. Unless noted, the call rests on the fitted dose curve; in most records, active means well fitted curve in the direction sought with a large enough effect; inconclusive means small, poorly fitted or top-dose-only effect, or another doubt; inactive means no such curve, though single readings can be large; an effect the other way counts as inactive or inconclusive.

Turning to `OCC1OC(n2cnc3c(=S)nc[nH]c32)C(O)C1O` (stereo unspecified), the Potency in experiment [1] is 3.16 µM (active). Besides, in [2], the molecule was called inactive. For the same molecule, the Potency entry (in experiment [3]; in the experiment with ATS189; with ATS95; in the experiment on CP203; with CP247; with CP250) was “inactive” throughout. Also, the Potency entry in the experiment with CP260, with CP266, in the experiment on CP297, in the experiment on CP335, in the experiment on DIV17 and in the experiment on Dd2 was “inactive” throughout. Further, the Potency entry in the experiment on HB3, in the experiment on ICS, in the experiment on P93_24, in the experiment with P94_40, in the experiment on TAB113 and in the experiment with TAB165 was “inactive” in each case.
In the case of `CCCCCCCCCc1ccc(OCCOCCOCCOCCOCCOCCOCCOCCOCCO)cc1`, the Potency entry (in [1]; in the experiment on ATS95; with CP250; with CP260; with CP266; with P94_40) was “inactive” throughout. The Potency entry in the experiment on TAB113 was “inactive”. In addition, the Potency with TAB165 was 7.08 µM (active).
Regarding `C[C@]12CCC(=O)C=C1CCC1C2C(=O)C[C@]2(C)C1CC[C@]2(O)C(=O)CO` (stereo partly specified), the Potency result (in experiment [1]; in [3]; in the experiment on ATS189; in the experiment with ATS95; in the experiment on CP203; in the experiment with CP247) was “inactive” each time. The Potency result in the experiment with CP250, with CP260, in the experiment on CP266, in the experiment with CP297, in the experiment on CP335 and in the experiment on DIV17 was “inactive” each time. Moreover, the Potency entry in the experiment on Dd2, in the experiment on HB3, with ICS, in the experiment with P93_24, in the experiment with P94_40 and in the experiment on TAB113 was “inactive” each time. Moreover, the Potency result in the experiment with TAB165 was “inactive”.
Consider `CC1(C)S[C@H]2C(NC(=O)[C@@H](N)c3ccc(O)cc3)C(=O)N2[C@@H]1C(=O)O` (stereo partly specified), for which the Potency result (in [1]; in experiment [3]; in the experiment with ATS189; in the experiment with ATS95; in the experiment on CP203; in the experiment with CP247) was “inactive” in each case. Also, the Potency entry in the experiment with CP250, in the experiment with CP260, with CP266, in the experiment on CP297, in the experiment on CP335 and with DIV17 was “inactive” in each case. Further, the Potency entry with Dd2, in the experiment on HB3, with ICS, with P93_24, in the experiment on P94_40 and with TAB165 was “inactive” in each case. Besides, the molecule was classed as inactive in experiment [2].
`CCC(C)C(=O)OC1CC(O)C=C2C=CC(C)C(CCC(O)CC(O)CC(=O)O)C21` (stereo unspecified): the Potency result (in [1]; in experiment [3]; with ATS95; with CP203; in the experiment on CP247; in the experiment on CP250) was “inactive” each time. The Potency entry with CP260, in the experiment on CP266, with CP297, in the experiment with CP335, in the experiment with DIV17 and with Dd2 was “inactive” throughout. The Potency result in the experiment on HB3, with ICS, in the experiment with P93_24, with P94_40, in the experiment with TAB113 and with TAB165 was “inactive” in each case.
Turning to `CC(=O)O[C@@]1(C(C)=O)CCC2C3CC(C)C4=CC(=O)CC[C@@]4(C)C3CC[C@]21C` (stereo partly specified), the Potency result (in experiment [1]; in experiment [3]; in the experiment with CP203; with CP266; with CP297; with DIV17) was “inactive” in each case. Further, in experiment [2], the outcome was inactive. Besides, in the experiment on P94_40, the Potency is 12.6 µM (active).
For `COc1ccc(-c2cc(=O)c3c(O)cc(O[C@H]4OC(COC5OC(C)C(O)C(O)[C@H]5O)C(O)C(O)C4O)cc3o2)cc1O` (stereo partly specified), the Potency result (in experiment [1]; in experiment [3]; with ATS189; in the experiment on ATS95; in the experiment with CP203; in the experiment on CP247) was “inactive” in each case. Besides, the Potency entry in the experiment on CP250, with CP260, with CP266, with CP297, in the experiment with CP335 and in the experiment with DIV17 was “inactive” throughout. Also, the Potency result in the experiment on Dd2, in the experiment with HB3, in the experiment on ICS, with P93_24, with P94_40 and in the experiment with TAB113 was “inactive” in each case. In the experiment with TAB165, the Potency result is “inactive”.
With `CC(=O)OCC(=O)[C@@]12OC3(CCCC3)OC1CC1C3CCC4=CC(=O)C=C[C@@]4(C)[C@]3(F)C(O)C[C@]12C` (stereo partly specified), the Potency result (in [1]; in experiment [3]; in the experiment with CP250; with CP266) was “inactive” in each case. Besides, the call in experiment [2] was inactive. The Potency in the experiment on ICS and in the experiment with P94_40 was 12.6 µM (active) each time.
Regarding `C=Cc1c(C)/c2[n-]/c1=C\c1[n-]c(c(CC)c1C)/C=c1\[n-]c3c(c1C)C(=O)C(C(=O)[O-])C=3c1[n-]c(c(C)c1CCC(=O)[O-])\C=2.[Cu].[Na+].[Na+]` (stereo unspecified), the Potency result (in experiment [1]; in experiment [3]; in the experiment on CP266) was “inactive” throughout.
Regarding `C[C@@]12CCC(=O)C=C1C=CC1C2CC[C@]2(C)C1CC[C@@]21CCC(=O)O1` (stereo partly specified), the Potency entry (in experiment [1]; in [3]; with ATS95; in the experiment with CP203; in the experiment with CP260; in the experiment on CP266) was “inactive” in each case. Further, the Potency result with CP297, in the experiment on CP335, in the experiment on DIV17, in the experiment on Dd2, in the experiment with HB3 and in the experiment on P93_24 was “inactive” throughout. The Potency result in the experiment with P94_40 and in the experiment on TAB113 was “inactive” in each case. Further, the result in [2] was inactive.
With `CCC1OC(=O)CC(O)C(C)[C@@H](O[C@@H]2OC(C)[C@H](O[C@@H]3C[C@@](C)(O)C(O)C(C)O3)C(N(C)C)C2O)[C@H](CC=O)CC(C)C(=O)/C=C/C(C)=C/[C@@H]1COC1OC(C)C(O)C(OC)[C@@H]1OC` (stereo partly specified), the Potency entry in experiment [1] and in experiment [3] was “inactive” throughout. For the same molecule, the Potency is 1.12 µM (active) with CP260, 1.35 µM (active) with CP335, 0.891 µM (active) in the experiment with Dd2 and 2.82 µM (active) in the experiment on ICS.
As to `COc1ccc2cc(C(C)CO)ccc2c1` (stereo unspecified), the Potency entry (in experiment [1]; in experiment [3]; in the experiment with ATS189; in the experiment on ATS95; in the experiment on CP203; in the experiment with CP247) was “inactive” each time. Also, the Potency entry in the experiment on CP250, in the experiment with CP260, with CP266, in the experiment with CP297, in the experiment with CP335 and with DIV17 was “inactive” each time. Moreover, the Potency entry in the experiment with Dd2, with HB3, in the experiment with ICS, in the experiment on P93_24, with P94_40 and with TAB165 was “inactive” throughout.
Take `NC(CCC(=O)N[C@@H](CS)C(=O)NCC(=O)O)C(=O)O` (stereo partly specified): the Potency result (in experiment [1]; in experiment [3]; with CP266) was “inactive” each time. Moreover, the molecule was called inactive in experiment [2]. Further, the Potency with ATS189 was 8.91 µM (active); with CP260, 7.94 µM (active); in the experiment with CP297, 15.1 µM (active); in the experiment with CP335, 6.01 µM (active); in the experiment on DIV17 it was 2.69 µM (active); in the experiment on Dd2, 5.01 µM (active). Besides, the Potency in the experiment with HB3 was 3.16 µM (active); with ICS, 1.26 µM (active); with P93_24 it was 3.16 µM (active); in the experiment with P94_40 it was 3.55 µM (active); in the experiment on TAB113 it was 7.94 µM (active); in the experiment on TAB165, 3.98 µM (active).
